Measured values published in PubChem BioAssay (Tox21).
Records with an inconclusive call do not appear. A structure can be active in one record and inactive in another. The source made the active and inactive calls. Unless noted, the call rests on the fitted dose curve.

Tests used:
[1] = Nuclear factor erythroid 2-related factor 2/antioxidant responsive element (Nrf2/ARE) small molecule agonists: qHTS cell viability counter screen in human keratinocytes (AID 1919968; active means well fitted curve in the direction sought with a large enough effect in the repeat runs; an effect the other way counts as inactive or inconclusive; further: nearly all actives have a fitted effect of over 55% in size)
In short: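 KeratinoSens HaCaT cells, 1,500/well, preincubated 5 h, then exposed to compounds in DMSO for 23 h at 37 C/5% CO2. Viability read as CellTiter-Fluor fluorescence after 1 h, in the same wells as the ARE-luciferase read.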

[2] = Nuclear factor erythroid 2-related factor 2/antioxidant responsive element (Nrf2/ARE) small molecule agonists: luciferase reporter gene qHTS assay in human keratinocytes (AID 1919969); further: nearly all actives have a fitted effect of over 35% in size
[3] = target: Gonadotropin-releasing hormone receptor (Homo sapiens) (UniProt P30968); assay: Human gonadotropin-releasing hormone receptor (GnRHR) small molecule agonists, calcium flux assay in GnRHR-HEK293 cells (AID 1920063); further: nearly all actives have a fitted effect of over 35% in size
In short: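 HEK293 cells stably expressing human GnRHR were dye-loaded for 1 h at 37 C. Compound was added in agonist mode and fluorescence (Ex/Em 480/540) recorded kinetically for 3 min. Fifteen concentrations, triplicates.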

[4] = target: KiSS-1 receptor (Homo sapiens) (UniProt Q969F8); assay: Human kisspeptin (KISS1R) small molecule agonists, calcium flux assay in KISS1R-HEK293 cells (AID 1920064; active means well fitted curve in the direction sought with a large enough effect in the repeat runs; an effect the other way counts as inactive or inconclusive)
In short: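 HEK293 cells stably expressing human KISS1R were loaded with calcium dye for 1 h at 37 C, then given compound; fluorescence (Ex/Em 480/540) was read kinetically for 3 min. Fifteen concentrations, triplicate.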

[5] = G protein-coupled receptor (GPCR) small molecule agonists, calcium flux assay: HEK293 wild type cell line counter screen (AID 1920065)
In short: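 Wild-type HEK293 cells plated 18 h, loaded with calcium dye 1 h at 37 C, then compounds added in agonist mode (ATP as positive control). Kinetic fluorescence Ex/Em 480/540 recorded 3 min at 1 sec intervals; 15 concentrations, triplicate.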

[6] = p53 small molecule agonists, cell-based qHTS assay with human liver microsomes (AID 1963577);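 further: p53 response element beta-lactamase reporter cells with liver microsomes plus NADPH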
In short: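 Reporter activation was measured by LiveBLAzer fluorescence intensity in p53RE-bla cells, which had been exposed to compounds for 16 h at 37 C alongside 0.5 mg/mL human liver microsomes and 0.5 mg/mL NADPH (final concentrations).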

[7] = p53 small molecule agonists, cell-based qHTS assay with rat liver microsomes (AID 1963578)
In short: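 Compound in DMSO added to p53RE-bla cells 5 h post-plating; rat microsomes/NADPH 0.5 mg/mL final; 16 h, 37 C; LiveBLAzer 2 h RT.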

[8] = p53 small molecule agonists, cell-based qHTS assay with human liver microsomes: qHTS cell viability counter screen (AID 1963579); further: nearly all actives have a fitted effect of over 45% in size
In short: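 HLM-supplemented (0.5 mg/mL final) and NADPH-supplemented (0.5 mg/mL final) p53RE-bla cultures, 4,000 cells per well, were dosed with compounds in DMSO for 16 h at 37 C; luminescent ATP detection (CellTiter-Glo, 30 min, room temperature) quantified surviving cells.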

[9] = p53 small molecule agonists, cell-based qHTS assay with rat liver microsomes: qHTS cell viability counter screen (AID 1963580); further: nearly all actives have a fitted effect of over 45% in size
In short: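 Intracellular ATP, by CellTiter-Glo luminescence, defines viability. HCT-116 p53RE-bla cells, 4,000 per well, were compound-treated in the presence of rat liver microsomes and NADPH for 16 h at 37 C.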

[10] = p53 small molecule agonists, cell-based qHTS assay: qHTS cell viability counter screen (AID 1963581); further: nearly all actives have a fitted effect of over 45% in size
In short: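 p53RE-bla HCT-116 cells, compounds added 5 h after plating and incubated 16 h at 37 C. Cytotoxicity measured in the same wells as intracellular ATP by CellTiter-Glo luminescence after 30 min at room temperature.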

[11] = p53 small molecule agonists, cell-based qHTS assay (AID 1963582; active means well fitted activation curve with a large enough effect in the signal ratio in the repeat runs, not every such curve was filed as active; the % refers to the signal ratio)
In short: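 p53RE-bla reporter cells, compounds added in DMSO after 5 h plating, incubated 16 h at 37 C. Beta-lactamase read via 2 h room-temperature LiveBLAzer B/G FRET substrate, fluorescence intensity.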

[12] = target: 5-hydroxytryptamine receptor 2A (Homo sapiens) (UniProt P28223); assay: 5-hydroxytryptamine receptor 2A (HTR2A) small molecule antagonists, cell-based qHTS assay (AID 1963586); further: nearly all actives have a fitted effect of over 45% in size
In short: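 Antagonist-mode intracellular calcium assay: DOI (4 nM) added after 5 min compound pre-incubation at room temperature to dye-loaded HTR2A-CHO cells. Fluorescence followed for 3 min, sampled every second.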

[13] = target: 5-hydroxytryptamine receptor 2A (Homo sapiens) (UniProt P28223); assay: 5-hydroxytryptamine receptor 2A (HTR2A) small molecule agonists, cell-based qHTS assay (AID 1963587); further: nearly all actives have a fitted effect of over 30% in size
In short: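 Kinetic calcium-flux fluorescence (2 min, 1 sec intervals) after compound addition in agonist mode. HTR2A-CHO cells were cultured 18 h, then dye-loaded 1 h at 37 C.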

[14] = target: Muscarinic acetylcholine receptor M1 (Homo sapiens) (UniProt P11229); assay: Cholinergic receptor muscarinic 1 (CHRM1) small molecule antagonists, cell-based qHTS assay (AID 1963588); further: nearly all actives have a fitted effect of over 40% in size
In short: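 CHRM1-CHO calcium-flux assay, antagonist mode. Cells were seeded 18 h, dye-loaded 1 h at 37 C and given compound for 5 min at RT, then acetylcholine was added at 50nM. FDSS fluorescence was read 3 min; 15 concentrations, three runs.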

[15] = target: Muscarinic acetylcholine receptor M1 (Homo sapiens) (UniProt P11229); assay: Cholinergic receptor muscarinic 1 (CHRM1) small molecule agonists, cell-based qHTS assay (AID 1963589); further: nearly all actives have a fitted effect of over 35% in size
In short: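 CHO cells stably expressing human CHRM1 were loaded with calcium dye for 1 h at 37 C, then compound was added in agonist mode. Intracellular calcium fluorescence was followed kinetically at 1 s intervals. Fifteen concentrations were tested in three independent runs.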

[16] = cAMP Responsive Elements (CRE) small molecule agonists, cell-based qHTS assay (AID 1963590)
In short: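 CRE-bla HEK 293T cells, 2,000/well in DMEM with 10% dialyzed FBS and 25 mM HEPES, pre-incubated 18 h at 37 C, then exposed to compound 3 h at 37 C. Beta-lactamase reporter read with LiveBLAzer B/G FRET substrate after 2 h at room temperature.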

[17] = cAMP Responsive Elements (CRE) small molecule antagonists, cell-based qHTS assay (AID 1963591; active means well fitted inhibition curve with a large enough effect in the signal ratio in the repeat runs, not every such curve was filed as active; the % refers to the signal ratio)
In short: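 CRE-bla HEK293T cells plated 18 h, then given compound plus NKH477 at 0.25 uM final for 3 h at 37C. Beta-lactamase reporter read with LiveBLAzer B/G FRET substrate after 2 h at room temperature.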

[18] = target: Beta-2 adrenergic receptor (Homo sapiens) (UniProt P07550); assay: Adrenergic beta2 receptor (ADRB2) small molecule antagonists, cell-based qHTS assay (AID 1963592); further: series mostly up to about 92 µM; nearly all actives have a fitted effect of over 50% in size
In short: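 Cells (CHO, stable ADRB2 overexpression) incubated 18-20hr at 37C; compounds added from DMSO; agonist mix (1nM isoproterenol, 100uM IBMX, 25uM Ro-20-1724) added; 0.5hr RT; d2-cAMP and anti-cAMP-cryptate added; 1hr RT; 665/615 nm read.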

[19] = target: Beta-2 adrenergic receptor (Homo sapiens) (UniProt P07550); assay: Adrenergic beta2 receptor (ADRB2) small molecule agonists, cell-based qHTS assay (AID 1963593); further: potency means the concentration at half of the fitted maximal effect;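 on activation: CHO cells stably overexpressing human ADRB2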
In short: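 CHO cells stably over-expressing ADRB2 were plated overnight at 37C, then dosed with compounds plus a stimulation mix containing 100uM IBMX and 25uM Ro-20-1724 for 0.5hr at room temperature. cAMP was measured by HTRF competition, 1hr.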

[20] = target: D(2) dopamine receptor (Homo sapiens) (UniProt P14416); assay: Dopamine D2 receptor (DRD2) small molecule agonists, cell-based qHTS assay (AID 1963594); further: nearly all actives have a fitted effect of over 35% in size
In short: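 cAMP accumulation in DRD2-HEK293 cells measured by HTRF after 1 h detection; compounds added 10 min before NKH477 (200nM […]) forskolin-analogue stimulation, 30 min at room temperature, with Ro20-1724 present at 0.1 mM final.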
On the % scale 0 is the no-effect control and ±100 the full control effect.

Chain of Beta-2 adrenergic receptor (Homo sapiens) (P07550 whole entry, looked up): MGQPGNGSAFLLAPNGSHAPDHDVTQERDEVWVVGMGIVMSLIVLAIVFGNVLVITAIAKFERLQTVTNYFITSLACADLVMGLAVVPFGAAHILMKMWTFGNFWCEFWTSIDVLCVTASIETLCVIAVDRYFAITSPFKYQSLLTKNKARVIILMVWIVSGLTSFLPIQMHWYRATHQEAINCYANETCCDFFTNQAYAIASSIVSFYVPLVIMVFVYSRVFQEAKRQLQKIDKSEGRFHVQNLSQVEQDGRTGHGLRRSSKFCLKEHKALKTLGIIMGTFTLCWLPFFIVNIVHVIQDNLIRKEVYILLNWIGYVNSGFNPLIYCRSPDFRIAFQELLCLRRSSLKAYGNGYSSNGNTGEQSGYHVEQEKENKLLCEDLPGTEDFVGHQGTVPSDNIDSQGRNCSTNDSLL
Chain of Muscarinic acetylcholine receptor M1 (Homo sapiens) (P11229 whole entry, looked up): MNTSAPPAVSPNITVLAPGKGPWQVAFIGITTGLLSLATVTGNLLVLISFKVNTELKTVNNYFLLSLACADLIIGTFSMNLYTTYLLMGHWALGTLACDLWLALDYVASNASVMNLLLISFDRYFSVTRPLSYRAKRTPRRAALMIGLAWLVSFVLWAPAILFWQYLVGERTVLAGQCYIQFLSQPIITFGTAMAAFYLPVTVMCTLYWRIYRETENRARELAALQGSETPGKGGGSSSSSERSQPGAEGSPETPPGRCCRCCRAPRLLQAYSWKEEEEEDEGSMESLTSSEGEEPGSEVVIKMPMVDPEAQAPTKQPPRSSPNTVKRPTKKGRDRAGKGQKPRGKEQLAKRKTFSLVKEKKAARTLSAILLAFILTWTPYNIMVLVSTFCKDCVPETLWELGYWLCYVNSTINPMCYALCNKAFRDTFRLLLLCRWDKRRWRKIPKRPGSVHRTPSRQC
Chain of D(2) dopamine receptor (Homo sapiens) (P14416 whole entry, looked up): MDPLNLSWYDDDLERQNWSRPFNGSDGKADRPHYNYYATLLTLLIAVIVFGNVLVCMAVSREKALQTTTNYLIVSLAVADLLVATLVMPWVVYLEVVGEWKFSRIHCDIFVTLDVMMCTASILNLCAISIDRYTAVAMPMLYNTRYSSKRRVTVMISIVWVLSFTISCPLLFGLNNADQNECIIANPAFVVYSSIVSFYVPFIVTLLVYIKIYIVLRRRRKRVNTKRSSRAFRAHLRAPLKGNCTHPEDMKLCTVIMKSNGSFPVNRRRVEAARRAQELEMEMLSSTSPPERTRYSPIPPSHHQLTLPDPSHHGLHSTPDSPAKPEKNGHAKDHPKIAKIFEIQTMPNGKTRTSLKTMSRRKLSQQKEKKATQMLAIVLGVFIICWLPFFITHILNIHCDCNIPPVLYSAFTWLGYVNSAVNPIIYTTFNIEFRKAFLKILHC
Chain of 5-hydroxytryptamine receptor 2A (Homo sapiens) (P28223 whole entry, looked up): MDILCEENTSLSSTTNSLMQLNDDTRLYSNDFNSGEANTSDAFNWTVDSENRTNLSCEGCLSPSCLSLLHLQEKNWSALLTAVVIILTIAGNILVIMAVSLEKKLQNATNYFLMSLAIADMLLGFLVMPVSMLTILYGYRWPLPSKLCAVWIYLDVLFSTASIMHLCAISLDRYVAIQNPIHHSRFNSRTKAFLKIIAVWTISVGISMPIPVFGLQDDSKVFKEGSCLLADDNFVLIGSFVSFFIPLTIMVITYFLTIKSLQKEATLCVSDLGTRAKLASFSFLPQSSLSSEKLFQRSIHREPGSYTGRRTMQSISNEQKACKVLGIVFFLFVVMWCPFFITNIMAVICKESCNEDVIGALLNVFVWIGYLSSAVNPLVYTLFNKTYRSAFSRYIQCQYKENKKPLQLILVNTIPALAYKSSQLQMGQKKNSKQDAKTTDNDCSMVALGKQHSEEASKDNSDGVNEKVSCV
Chain of KiSS-1 receptor (Homo sapiens) (Q969F8 whole entry, looked up): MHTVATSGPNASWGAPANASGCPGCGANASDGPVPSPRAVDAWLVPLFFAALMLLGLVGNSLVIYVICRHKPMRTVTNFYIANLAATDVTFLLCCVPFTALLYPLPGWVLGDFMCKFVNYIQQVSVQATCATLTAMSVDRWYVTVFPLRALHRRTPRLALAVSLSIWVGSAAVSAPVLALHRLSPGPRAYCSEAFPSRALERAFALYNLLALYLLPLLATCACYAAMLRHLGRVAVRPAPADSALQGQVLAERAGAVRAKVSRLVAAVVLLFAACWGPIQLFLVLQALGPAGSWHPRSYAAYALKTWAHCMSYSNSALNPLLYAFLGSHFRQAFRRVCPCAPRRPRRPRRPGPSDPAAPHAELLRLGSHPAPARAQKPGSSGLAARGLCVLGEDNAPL
Chain of Gonadotropin-releasing hormone receptor (Homo sapiens) (P30968 whole entry, looked up): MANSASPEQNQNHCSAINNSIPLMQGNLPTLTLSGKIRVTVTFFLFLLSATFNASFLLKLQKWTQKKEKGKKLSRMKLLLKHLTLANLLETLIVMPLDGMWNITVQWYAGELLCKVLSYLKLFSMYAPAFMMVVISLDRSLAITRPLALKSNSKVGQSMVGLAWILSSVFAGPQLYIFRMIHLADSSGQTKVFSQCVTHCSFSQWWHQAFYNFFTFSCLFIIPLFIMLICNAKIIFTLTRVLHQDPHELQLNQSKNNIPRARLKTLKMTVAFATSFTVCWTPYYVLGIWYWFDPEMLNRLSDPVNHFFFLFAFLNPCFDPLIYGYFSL

O=C(CCN1CCN(CCO)CC1)N1c2ccccc2Sc2ccc(C(F)(F)F)cc21
inactive: Potency [1] | Potency [2] | Potency [3] | Potency [4] | Potency [5] | Potency [6] | Potency [7] | Potency [8] | Potency [9] | Potency [10] | Potency [11] | Potency [12] | Potency [13] | Potency [14] | Potency [15] | Potency [16] | Potency [17] | Potency [18] | Potency [19] | Potency [20]

[Cl][Eu]([Cl])[Cl]
inactive: Potency [1] | Potency [2] | Potency [3] | Potency [4] | Potency [5] | Potency [6] | Potency [7] | Potency [8] | Potency [9] | Potency [10] | Potency [11] | Potency [12] | Potency [13] | Potency [14] | Potency [15] | Potency [16] | Potency [17]

C=CC(=O)OCCOC1C2CCC1C1CC=CC12 (configuration not stated)
inactive: activity change, negative = cytotoxicity [1] 0.243% [at 19 µM] | activity, positive = activation [2] -2.46% [at 19 µM] | activity change [3] -0.687% [at 11.8 µM, stronger effect = higher value] | activation [4] 0.154% [at 15.8 µM] | activation [5] 0.0334% [at 11.8 µM] | activation [6] -3.49% [at 13.5 µM] | activation [7] -1.33% [at 13.6 µM] | activity change, negative = cytotoxicity [8] -0.599% [at 13.5 µM] | activity change, negative = cytotoxicity [9] -0.677% [at 13.5 µM] | activity change, negative = cytotoxicity [10] 10.1% [at 13.5 µM] | activation [11] -0.725% [at 13.5 µM] | activity, negative = inhibition [12] 14.3% [at 12.7 µM] | activation [13] -3.51% [at 15.9 µM] | activity, negative = inhibition [14] 1.12% [at 12.6 µM] | activation [15] 0.0965% [at 15.8 µM] | activation [16] -0.462% [at 19 µM] | activity change, negative = inhibition [17] -8.52% [at 18.9 µM] | activity change, negative = inhibition [18] -1.49% [at 19 µM] | activation [19] -22.8% [at 19 µM] | activation [20] -2.06% [at 19 µM]

CCCCOC(=O)C(C)OC(=O)CCC (configuration not stated)
inactive: Potency [1] | Potency [2] | Potency [3] | Potency [4] | Potency [5] | Potency [6] | Potency [7] | Potency [8] | Potency [9] | Potency [10] | Potency [11] | Potency [12] | Potency [13] | Potency [14] | Potency [15] | Potency [16] | Potency [17] | Potency [18] | Potency [19] | Potency [20]

CC(C)(C)NCCO
inactive: Potency [1] | Potency [2] | Potency [3] | Potency [4] | Potency [5] | Potency [6] | Potency [7] | Potency [8] | Potency [9] | Potency [10] | Potency [11] | Potency [12] | Potency [13] | Potency [14] | Potency [15] | Potency [16] | Potency [17] | Potency [18] | Potency [19] | Potency [20]

FC(F)(F)c1ccccc1Cl
inactive: Potency [1] | Potency [2] | Potency [3] | Potency [4] | Potency [5] | Potency [6] | Potency [7] | Potency [8] | Potency [9] | Potency [10] | Potency [11] | Potency [12] | Potency [13] | Potency [14] | Potency [15] | Potency [16] | Potency [17] | Potency [18] | Potency [19] | Potency [20]

CC(=O)OCCOCCOCCOC(C)=O
53.8 µM (active) and inactive: Potency [19]
inactive: Potency [1] | Potency [2] | Potency [3] | Potency [4] | Potency [5] | Potency [6] | Potency [7] | Potency [8] | Potency [9] | Potency [10] | Potency [11] | Potency [12] | Potency [13] | Potency [14] | Potency [15] | Potency [16] | Potency [17] | Potency [18] | Potency [20]
